# PubChem BioAssay (NCI)
# This is part of a sample that, as a whole, favours compounds with a hit. Of some 79,000 tested, about 15% had one in any assay. Activity calls are given as the source filed them. Rule as the data show it: active = growth inhibition above about 70%; inactive = the rest.
# Test: NCI Yeast Anticancer Drug Screen. Data for the cln2 rad14 strain (AID 165);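 also: 0% = growth equal to vehicle treated cultures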
# Settings: S. cerevisiae cln2 rad14 strain, at 50.0 µM, hits give high values
# How it was run: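 Strain: cln2 rad14 yeast, altered in cell cycle control and DNA damage repair. Read-out: growth inhibition vs vehicle.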
row,SMILES,growth inhibition
1,C/C=C/C1OCC(C)(C)CO1,-46.8% (inactive)
2,NC(=O)N=P(c1ccccc1)(c1ccccc1)c1ccccc1,7.75% (inactive)
3,COCCNC(c1ccccc1)C(O)c1ccccc1 (stereo not drawn),-33% (inactive)
4,CCOC(=O)N1C(=O)c2ccccc2C1=O,-8.75% (inactive)
5,COc1ccc(/C=C2\N=C(c3ccccc3)OC2=O)c(Br)c1OC(C)=O,-12.3% (inactive)
6,CCCCCCCCCCCCCCC(CCCCCCCCCCCCCC)c1ccccc1,-29.4% (inactive)
7,Clc1ccc2nc[nH]c2c1,0.7% (inactive)
8,[N-]=[N+]=CC(=O)C1OC1c1ccc(Br)cc1 (stereo not drawn),24.4% (inactive)
9,O=C1NC2CCC(NC(=O)N1c1ccccc1)C1=C2C1,-0.8% (inactive)
10,C=CS(=O)(=O)c1ccc(NC(=O)Nc2ccc(Cl)cc2)cc1,12.8% (inactive)
11,O=c1c2ccccc2n2nnc3ccc(NCCNCCO)c1c32,23.3% (inactive)
12,CCCCOC(=O)c1ccc(OC(=O)Nc2cccc(Cl)c2)cc1,12.2% (inactive)
13,CC(=O)OCC1OC(n2c(Br)nc3c(N)ncnc32)C(O)C1O (stereo not drawn),-12.2% (inactive)
14,CC(=O)OC1/C=C(/C)CCC2OC2(C)CC2OC(=O)C3(CC3)C12 (stereo not drawn),10.7% (inactive)
15,NC(c1ccccc1)(c1ccccc1)c1ccccc1,-9.8% (inactive)
16,Cc1cc(C(C)(C)C)nc(C(C)(C)C)c1,-60.6% (inactive)
17,COc1ccc(N2C(=O)C3c4[nH]c5cccc(C)c5c4C4CCC(C(C)(C)C)CC4C3C2=O)cc1 (stereo not drawn),-10.6% (inactive)
18,CCC(C)C(C(=O)OCCC[N+]1(C)CCCCC1)c1ccccc1 (stereo not drawn),-4.4% (inactive)
19,COC(=O)[C@H]1C=C[C@H](OC2OC(COC(C)=O)C(OC(C)=O)C(OC(C)=O)C2OC(C)=O)n2c(=O)n(-c3ccccc3)c(=O)n21 (stereo partly drawn),5.5% (inactive)
20,Cc1ccc(N2C(=O)CS/C2=C(\C#N)c2nc3ccccc3[nH]2)cc1,-57.9% (inactive)
21,NC(=O)c1ccc[n+](CC(=O)Nc2ccccc2)c1,-30.6% (inactive)
22,COc1ccc2c(-c3cc4ccccc4o3)cc(=O)oc2c1,2% (inactive)
23,CN(C)CCCNC(=O)N/N=C\c1cccc2ccccc12,14.8% (inactive)

# Test: NCI Yeast Anticancer Drug Screen. Data for the bub3 strain (AID 167)
# Settings: S. cerevisiae bub3 mutant strain, at 50.0 µM, hits give high values
# How it was run: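 Growth of a checkpoint-deficient yeast mutant is measured after compound exposure. Values represent inhibition relative to vehicle.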
row,SMILES,growth inhibition
1,CCOC(=O)C(=CNc1cc(C(F)(F)F)ccc1N1CCOCC1)C(=O)OCC,2.25% (inactive)
2,COCC(=O)c1ccc(C#N)cc1,4.45% (inactive)
3,CC(=O)Nc1ccc(O)c([N+](=O)[O-])c1,-9.15% (inactive)
4,CC1(C)C2CC3C(=CCCC3C(=O)O)C1C2 (stereo not drawn),11.1% (inactive)
5,COc1cc(C(C#N)NNC(=O)c2ccccc2O)ccc1O (stereo not drawn),66.2% (inactive)
6,O=C(On1nnc2ccccc2c1=O)c1ccccc1,-3.25% (inactive)
7,c1ccc(-c2n[nH]c3c2CCCc2ccccc2-3)cc1,3.3% (inactive)
8,O=C1NC(=O)c2c(Br)c(Br)c(Br)c(Br)c21,-16.6% (inactive)
9,CCOC(=O)/C(F)=C/c1cccc([N+](=O)[O-])c1,7.95% (inactive)
10,Nc1cc(Cl)cc2[nH]c(=O)c3cc(Cl)ccc3c12,17.2% (inactive)
11,O=C1N=C2SCCCN2C1(c1ccccc1)c1ccccc1,0% (inactive)
12,COC(=O)Nc1nc2ccc(C3c4c(n[nH]c4C)CC(C)(O)C3C(C)=O)cc2[nH]1 (stereo not drawn),0.45% (inactive)
13,O/N=C1\c2ccccc2-c2cccc(I)c21,1.1% (inactive)
14,O=C1C(c2ccccc2)=C(c2ccccc2)C(c2ccc(Sc3ccc(C4=C(c5ccccc5)C(=O)C(c5ccccc5)=C4c4ccccc4)cc3)cc2)=C1c1ccccc1,-1.2% (inactive)
15,O=C(O)/C=C/C=C/c1ccc(Cl)cc1,10.4% (inactive)
16,CSc1ccccc1C(C)(C)O,-1.4% (inactive)
17,CCCNc1ccc2c(c1)C(=O)c1ccccc1-2,-0.65% (inactive)
18,C/C=C/C1OCC(C)(C)CO1,-24.7% (inactive)
19,NC(=O)N=P(c1ccccc1)(c1ccccc1)c1ccccc1,3% (inactive)
20,COCCNC(c1ccccc1)C(O)c1ccccc1 (stereo not drawn),7.5% (inactive)

row,SMILES,growth inhibition
1,CCOC(=O)N1C(=O)c2ccccc2C1=O,-13.3% (inactive)
2,COc1ccc(/C=C2\N=C(c3ccccc3)OC2=O)c(Br)c1OC(C)=O,-0.8% (inactive)
3,CCCCCCCCCCCCCCC(CCCCCCCCCCCCCC)c1ccccc1,-2.65% (inactive)
4,Clc1ccc2nc[nH]c2c1,5.9% (inactive)
5,[N-]=[N+]=CC(=O)C1OC1c1ccc(Br)cc1 (stereo not drawn),-0.25% (inactive)
6,O=C1NC2CCC(NC(=O)N1c1ccccc1)C1=C2C1,-3.4% (inactive)
7,C=CS(=O)(=O)c1ccc(NC(=O)Nc2ccc(Cl)cc2)cc1,1.25% (inactive)
8,O=c1c2ccccc2n2nnc3ccc(NCCNCCO)c1c32,-0.45% (inactive)
9,CCCCOC(=O)c1ccc(OC(=O)Nc2cccc(Cl)c2)cc1,70.7% (active)
10,CC(=O)OCC1OC(n2c(Br)nc3c(N)ncnc32)C(O)C1O (stereo not drawn),-0.7% (inactive)
11,CC(=O)OC1/C=C(/C)CCC2OC2(C)CC2OC(=O)C3(CC3)C12 (stereo not drawn),1% (inactive)
12,NC(c1ccccc1)(c1ccccc1)c1ccccc1,19.4% (inactive)
13,Cc1cc(C(C)(C)C)nc(C(C)(C)C)c1,0.8% (inactive)
14,COc1ccc(N2C(=O)C3c4[nH]c5cccc(C)c5c4C4CCC(C(C)(C)C)CC4C3C2=O)cc1 (stereo not drawn),2.8% (inactive)
15,CCC(C)C(C(=O)OCCC[N+]1(C)CCCCC1)c1ccccc1 (stereo not drawn),5.75% (inactive)
16,COC(=O)[C@H]1C=C[C@H](OC2OC(COC(C)=O)C(OC(C)=O)C(OC(C)=O)C2OC(C)=O)n2c(=O)n(-c3ccccc3)c(=O)n21 (stereo partly drawn),15.8% (inactive)
17,Cc1ccc(N2C(=O)CS/C2=C(\C#N)c2nc3ccccc3[nH]2)cc1,-76.8% (inactive)
18,NC(=O)c1ccc[n+](CC(=O)Nc2ccccc2)c1,1.95% (inactive)
19,COc1ccc2c(-c3cc4ccccc4o3)cc(=O)oc2c1,3% (inactive)
20,CN(C)CCCNC(=O)N/N=C\c1cccc2ccccc12,-4% (inactive)
